According to PubChem BioAssay AID488977 (Johns Hopkins Ion Channel Center, 2010):
Out of some 310,000 compounds screened, about 1,500 (0.48%) were called active.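 How the source made its calls: active means initial fluorescence not abnormally high and integrated response B-score, plate-corrected, over 3 SD above library mean; inactive means the rest.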 The list comes from a sample in which actives are over-represented; it also holds similar structures and randomly drawn compounds.

These compounds were tested against High affinity choline transporter 1 (Homo sapiens) (UniProt Q9GZV3) (assay: allosteric activators of human choline transporter – cell-based, membrane potential dye, choline EC20, primary screen (AID 488977)). Settings: CHT-expressing cells, at 10 µM, LV-AA mutant CHT in HEK293 cells; active compounds read high.
Chain of High affinity choline transporter 1 (Homo sapiens) (Q9GZV3 whole entry, looked up): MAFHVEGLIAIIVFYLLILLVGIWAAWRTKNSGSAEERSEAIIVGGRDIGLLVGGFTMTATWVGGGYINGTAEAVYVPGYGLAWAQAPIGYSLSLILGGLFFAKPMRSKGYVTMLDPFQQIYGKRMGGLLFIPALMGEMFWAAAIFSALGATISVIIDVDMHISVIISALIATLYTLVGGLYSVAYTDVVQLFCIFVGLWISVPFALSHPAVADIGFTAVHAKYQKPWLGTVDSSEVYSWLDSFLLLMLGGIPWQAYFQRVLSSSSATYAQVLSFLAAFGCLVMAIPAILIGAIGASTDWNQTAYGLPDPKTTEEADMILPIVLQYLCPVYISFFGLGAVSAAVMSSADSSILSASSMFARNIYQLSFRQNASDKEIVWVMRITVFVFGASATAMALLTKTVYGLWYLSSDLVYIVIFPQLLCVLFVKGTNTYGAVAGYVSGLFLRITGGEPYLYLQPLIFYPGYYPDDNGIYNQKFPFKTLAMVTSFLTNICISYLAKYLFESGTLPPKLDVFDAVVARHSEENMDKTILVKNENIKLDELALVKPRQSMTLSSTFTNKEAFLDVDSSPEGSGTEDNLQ

Question: Which B-score does the source give for COc1ccc(C(=O)NCC2CCCN2S(=O)(=O)c2cccs2)cc1OC (stereo unspecified) here?
Answer: The B-score was “inactive”.

Question: Which B-score does the source give for COc1ccccc1C1C2=C(COC2=O)Nc2cc3c(cc21)OCO3 (stereo unspecified) here?
Answer: The B-score was “inactive”.

Question: How did the B-score turn out when CC1=CC(C)(C)N(C(=O)CSc2nnc(-c3ccccc3)o2)c2ccc(C)cc21 was run?
Answer: Its B-score is 9.98 (active).

Question: COc1cnn(-c2ccc([N+](=O)[O-])cc2)c(=O)c1Cl was tested. Which B-score did it give?
Answer: Its B-score is “inactive”.

Question: Which B-score does the source give for O=C(C1CCCO1)N1CCC(c2nc3ccccc3[nH]2)CC1 (stereo unspecified) here?
Answer: The B-score was “inactive”.

Question: How did the B-score turn out when Cc1ccc(Oc2nc(-c3ccccn3)nc3ccccc23)cc1 was run?
Answer: Its B-score is “inactive”.

Question: For c1ccc(C2c3[nH]c4ccccc4c3CCN2Cc2cccn2-c2cccnc2)nc1 (stereo unspecified), which B-score is on record?
Answer: Its B-score is “inactive”.

Question: With c1ccc(Nc2nc(N3CCOCC3)c3ccccc3n2)cc1 as the compound, how does the B-score read?
Answer: The B-score was “inactive”.

Question: How did the B-score turn out when Cc1cc(O)c(Sc2ccccc2)c(=O)o1 was run?
Answer: Its B-score is “inactive”.

Question: For CCOC(=O)C(C)Sc1nc2ccccc2c(=O)n1CC1CCCCC1 (stereo unspecified), which B-score is on record?
Answer: Its B-score is “inactive”.

Question: With CCN1CCN(c2ccc([N+](=O)[O-])cc2C(=O)c2ccc(Cl)cc2)CC1 as the compound, how does the B-score read?
Answer: The B-score was 8.73 (active).

Question: How did the B-score turn out when CCc1ccc(Nc2n[n+](-c3ccccc3)c(-c3cccc(Cl)c3Cl)s2)cc1 was run?
Answer: The B-score was “inactive”.

Question: Cc1cccc(-c2nc(Nc3ccc(O)cc3)c3ccccc3n2)c1 was tested. Which B-score did it give?
Answer: Its B-score is “inactive”.

Question: Which B-score does the source give for COc1ccc2oc(C(=O)OCC(=O)N(CC(C)C)c3c(N)n(Cc4ccccc4)c(=O)[nH]c3=O)c(C)c2c1 here?
Answer: Its B-score is “inactive”.

Question: For CCC1Nc2ncnc(N3CCN(c4ccccc4)CC3)c2N(Cc2ccc(Cl)cc2)C1=O (stereo unspecified), which B-score is on record?
Answer: Its B-score is “inactive”.

Question: COc1ccc2nc(/N=C(\N)NC(=O)Nc3ccccc3)nc(C)c2c1 was tested. Which B-score did it give?
Answer: Its B-score is “inactive”.

Question: How did the B-score turn out when CC(=O)N1CC[n+]2c(-c3ccc([N+](=O)[O-])cc3)csc21 was run?
Answer: The B-score was 7.27 (active).

Question: For C#CCOCCOCCOCCNc1nc(N2CCN(C(=O)CCCCCCCCCCNC(=O)Cn3cc(CCCCCN)nn3)CC2)nc(N2CCN(C(=O)CCCCCCCCCCNC(=O)[C@H](CO)n3cc(CCCSC)nn3)CC2)n1, which B-score is on record?
Answer: The B-score was “inactive”.

Question: Which B-score does the source give for CCC(C)(C)NC(=O)c1cc([N+](=O)[O-])ccc1N1CCCCC1 here?
Answer: The B-score was “inactive”.

Question: How did the B-score turn out when COC(=O)c1cc2nc(-c3ccccc3)cc(C(F)(F)F)n2n1 was run?
Answer: Its B-score is “inactive”.

Question: O=C1CCCCC1Sc1ccc(Cl)cc1[N+](=O)[O-] (stereo unspecified) was tested. Which B-score did it give?
Answer: The B-score was “inactive”.

Question: Which B-score does the source give for O=C(Cc1ccc(S(=O)(=O)N2CCOCC2)s1)N1CCN(c2ccc(C(F)(F)F)cc2[N+](=O)[O-])CC1 here?
Answer: The B-score was “inactive”.

Question: Which B-score does the source give for Cc1ccc(NC(=O)CSCC(=O)Nc2sccc2C#N)cc1 here?
Answer: The B-score was “inactive”.

Question: Cc1onc(-c2ccccc2Cl)c1C(=O)OCc1nnc(-c2ccccc2)o1 was tested. Which B-score did it give?
Answer: Its B-score is “inactive”.

Question: Which B-score does the source give for Clc1c(OCCCn2ccnc2)ccc2ccccc12 here?
Answer: Its B-score is “inactive”.

Question: For Cc1ccc(S(=O)(=O)N2CCN(C(=O)Cc3sc(C)nc3-c3ccc(F)cc3)CC2)c(C)c1, which B-score is on record?
Answer: Its B-score is “inactive”.

Question: With COc1ccc(Cn2c(-c3ccc(Cl)cc3)c[n+]3ccccc23)cc1 as the compound, how does the B-score read?
Answer: Its B-score is 7.07 (active).

Question: How did the B-score turn out when O=C1N[C@@H](Cc2ccccc2)C(=O)N2[C@H]1C[C@]1(Br)c3ccccc3N(S(=O)(=O)c3ccccc3)[C@H]21 was run?
Answer: The B-score was “inactive”.

Question: How did the B-score turn out when CCOC(=O)c1c(C)oc2cc(Sc3ccccc3)c(O)c(O)c12 was run?
Answer: The B-score was “inactive”.

Question: With COc1ccccc1C(=O)Nc1ccccc1C(=O)Nc1ccccc1 as the compound, how does the B-score read?
Answer: The B-score was “inactive”.

Question: How did the B-score turn out when COc1ccc(C(CNC(=O)c2cccc(NS(=O)(=O)c3ccc(C)c(F)c3)c2)N2CCCC2)cc1 (stereo unspecified) was run?
Answer: The B-score was “inactive”.

Question: With Cc1c(OC(C)C(=O)NCC2CCC(C(=O)O)CC2)ccc2c1oc(=O)c1ccccc12 (stereo unspecified) as the compound, how does the B-score read?
Answer: The B-score was “inactive”.

Question: How did the B-score turn out when O=C(COC(=O)Cc1c[nH]c2ccccc12)NCCc1ccccc1 was run?
Answer: The B-score was “inactive”.

Question: Which B-score does the source give for Cc1c(NC(=O)C(C)OC(=O)c2c3c(nc4ccccc24)CCC(C)C3)c(=O)n(-c2ccccc2)n1C (stereo unspecified) here?
Answer: Its B-score is “inactive”.

Question: Which B-score does the source give for N=c1c2c3c(sc2ncn1CCCN1CCOCC1)CCCCC3 here?
Answer: Its B-score is 6.58 (active).

Question: For O=C1c2ccccc2C(=O)c2c1cccc2N1CCN(C/C=C/c2ccccc2)CC1, which B-score is on record?
Answer: Its B-score is “inactive”.

Question: For COC(=O)c1sc(C(F)(F)F)c(-c2ccccc2)c1S(=O)(=O)N(C)C, which B-score is on record?
Answer: The B-score was 9.76 (active).

Question: How did the B-score turn out when O=C(CSC1=NS(=O)(=O)c2cc(F)ccc2N1)Nc1ccccc1F was run?
Answer: The B-score was “inactive”.

Question: CCN1/C(=C/C(=S)Nc2ccccc2)Sc2ccccc21 was tested. Which B-score did it give?
Answer: Its B-score is “inactive”.

Question: Which B-score does the source give for CC(OC(=O)CCCc1c[nH]c2ccccc12)C(=O)Nc1ccc(S(N)(=O)=O)cc1 (stereo unspecified) here?
Answer: Its B-score is “inactive”.

Question: Which B-score does the source give for CCOc1cc(C(=O)Nc2ccc(S(=O)(=O)Nc3cnc4ccccc4n3)cc2)cc(OCC)c1OCC here?
Answer: Its B-score is “inactive”.

Question: With Cc1nc(/N=C(\N)NC(=O)NC2CCCCC2)nc2ccccc12 as the compound, how does the B-score read?
Answer: The B-score was “inactive”.

Question: CCCCn1c(N)c(N(CCC(C)C)C(=O)c2ccc([N+](=O)[O-])o2)c(=O)[nH]c1=O was tested. Which B-score did it give?
Answer: Its B-score is “inactive”.

Question: Which B-score does the source give for Fc1ccccc1COc1cccc2cccnc12 here?
Answer: Its B-score is “inactive”.

Question: With CCOC(=O)c1cn(CC)c2cc(F)c(F)cc2c1=O as the compound, how does the B-score read?
Answer: Its B-score is 7.03 (active).

Question: How did the B-score turn out when CCCOc1ccccc1C1CC(=O)Nc2cc3c(cc21)OCO3 (stereo unspecified) was run?
Answer: The B-score was 7.15 (active).

Question: Which B-score does the source give for Cc1cc(C)c(S(=O)(=O)N2CCCC2CNC(=O)c2ccc3c(c2)OCO3)c(C)c1 (stereo unspecified) here?
Answer: Its B-score is “inactive”.

Question: For CCn1cc(S(=O)(=O)c2cccc(C)c2)c(=O)c2cc(F)c(N3CCN(C)CC3)cc21, which B-score is on record?
Answer: The B-score was 8.24 (active).

Question: How did the B-score turn out when COc1cc2c(cc1O)C(SC)=NC(C)(C)C2 was run?
Answer: The B-score was “inactive”.

Question: How did the B-score turn out when CN(C)/C=C/C(=O)c1cnc2sccn2c1=O was run?
Answer: Its B-score is 6.34 (active).

Question: With Cc1ccccc1C(=O)NCC(c1ccco1)N1CCc2ccccc21 (stereo unspecified) as the compound, how does the B-score read?
Answer: Its B-score is 7.63 (active).

Question: How did the B-score turn out when CC1CCc2[nH]c3ccc(C(=O)N(C)CC(=O)Nc4cccc(F)c4)cc3c2C1 (stereo unspecified) was run?
Answer: The B-score was “inactive”.

Question: Which B-score does the source give for N=c1c2c3c(sc2nc2n1CCCCC2)CCCC3 here?
Answer: Its B-score is “inactive”.

Question: Which B-score does the source give for CCOC(=O)CN(C)S(=O)(=O)c1ccc(-c2cc(C(=O)OC)sc2C(F)(F)F)cc1 here?
Answer: The B-score was “inactive”.

Question: For COc1ccc(NC(=O)CCC(=O)N2CCN(S(=O)(=O)c3ccc(C)cc3)CC2)c(OC)c1, which B-score is on record?
Answer: Its B-score is “inactive”.

Question: Which B-score does the source give for Nc1nonc1-n1nnc(C(=O)N/N=C/c2ccccc2O)c1CN1CCCC1 here?
Answer: The B-score was “inactive”.

Question: With O=C1c2ccccc2C(=O)c2c1cccc2N1CCN(Cc2ccccc2)CC1 as the compound, how does the B-score read?
Answer: Its B-score is “inactive”.

Question: Which B-score does the source give for CCCCn1c(N)c(N(CC(C)C)C(=O)c2ccc(-n3c(C)ccc3C)cc2)c(=O)[nH]c1=O here?
Answer: The B-score was “inactive”.

Question: With CCn1c(/C=C/Nc2ccccc2)[n+](CC)c2ccc(C(=O)OCC(F)(F)F)cc21 as the compound, how does the B-score read?
Answer: Its B-score is 7.01 (active).

Question: For COC(=O)c1ccc(SCc2ccccc2)nc1, which B-score is on record?
Answer: The B-score was “inactive”.

Question: With COc1ccc(C2CC(c3ccc([N+](=O)[O-])cc3)=NN2C(C)=O)cc1 (stereo unspecified) as the compound, how does the B-score read?
Answer: Its B-score is “inactive”.

Question: With O=C(Nc1ncccc1O)c1ccc(S(=O)(=O)N2CCCCCC2)cc1 as the compound, how does the B-score read?
Answer: Its B-score is “inactive”.

Question: With CCN(CC(=O)Nc1c(F)cccc1F)C(=O)c1ccc(-c2ccccc2)cc1 as the compound, how does the B-score read?
Answer: The B-score was “inactive”.

Question: COc1cc2nc(N3CCN(C(=O)[C@@H]4CCCO4)CC3)nc(N)c2cc1OC was tested. Which B-score did it give?
Answer: The B-score was 8.15 (active).

Question: How did the B-score turn out when Cc1ccc(OCCCn2c(=O)oc3ccccc32)cc1 was run?
Answer: Its B-score is “inactive”.

Question: For O=C(NCCC1CCCCN1S(=O)(=O)c1ccc(Cl)cc1)C(=O)NCc1ccco1 (stereo unspecified), which B-score is on record?
Answer: Its B-score is “inactive”.
